The values that follow come from PubChem BioAssay (Tox21).

Inconclusive results are not listed. Activity calls are given as the source filed them. The call rests on the fitted dose curve; in most records, active means well fitted activation curve with a large enough effect in the signal ratio in the repeat runs (not every such curve was filed as active); inconclusive means weak or mixed curves, or effect the other way; inactive means flat fitted curve, though single readings scatter; the % refers to the signal ratio.

This assay can be described thus: qHTS assay to identify small molecule agonists of the endoplasmic reticulum stress response signaling pathway (AID 1159516). Conditions: ESRE-bla HeLa, ER stress beta-lactamase reporter, 5 h; series mostly up to 61 µM. The source says:
National Center for Advancing Translational Sciences [NCATS]
NIH Chemical Genomics Center [NCGC]
U.S. Environmental Protection Agency [EPA]
National Institutes of Environmental Health Sciences [NIEHS]
National Toxicology Program [NTP]
U.S. Food and Drug Administration [FDA]
Endoplasmic Reticulum (ER) plays an important role in cellular signaling, protein folding/maturation, stress response, lipid biosynthesis, calcium storage and release etc. Under stress conditions, proteins in ER misfold or unfold, and leading to the expression of ER stress responsive genes. ER stress has been associated with a variety of pathophysiological conditions such as cancer, inflammation, neurodegenerative diseases, diabetes, ischemic heart disease etc. To identify the compounds that induce ER stress response, an ER stress reporter cell line, CellSensor ESRE-bla HeLa (Life Technologies, Carlsbad, CA) containing a beta-lactamase reporter gene under control of the Endoplasmic reticulum Stress Response Element (ESRE) was used to screen Tox21 10K compound library.
Tox21 Assay Protocol Summary:
ESRE-bla HeLa cells were dispensed at 1,500 cells/6 uL of assay medium per well into black wall/clear-bottom 1536-well plates using a Multidrop Combi (ThermoFisher Scientific, Waltham, MA) dispenser. After the assay plates were incubated at 37 C and 5% CO2 for an overnight, 23 nL of compounds dissolved in DMSO, positive controls or DMSO only was transferred to the assay plate by a Pintool station (Kalypsys, San Diego, CA). The assay plates were incubated at 37 C and 5% CO2 for 5 hr. One uL of LiveBLAzer B/G FRET substrate (Life Technologies) was added using a Flying Reagent Dispenser (Aurora Discovery, San Diego, CA) and the plates were incubated at room temperature for 2 hr. Fluorescence intensity (405 nm excitation, 460 nm and 530 nm emissions) was measured using an Envision plate reader (PerkinElmer, Shelton, CT).
(In general: qHTS replaces the single test concentration by a dilution series.)
Take `CC1CCC(C(C)C)C(O)C1` (stereo not given): the result was inactive.
Consider `Cc1ccc2oc(=O)ccc2c1`, for which the compound was classed as inactive.
As for `CCCCCCCCC/C=C/CC1CC(=O)OC1=O` (stereo not given), the outcome was inactive.
For the compound `CC1=CCC2CC1C2(C)C` (stereo not given), the outcome was inactive.
The value for `O=C(O)CC(C(=O)O)C(CC(=O)O)C(=O)O` (stereo not given) was “inactive”.
The value for `COS(C)(=O)=O` was “inactive”.
Turning to `CC(=O)Nc1ccccc1`, the call was inactive.
Consider `Oc1cccc2ccccc12`, for which the compound was called inactive.
Consider `C[C@H]1C[C@@H]2[C@H]([C@@H](O)C[C@@]3(C)[C@H]2CC[C@]3(O)C(=O)CO)[C@@]2(C)C=CC(=O)C=C12`, for which the result was inactive.
On to `O=C(OCCOCCOC(=O)c1ccccc1)c1ccccc1`, for which the call was inactive.
As for `C=C(C)C(=O)OCCOCCOCCOC(=O)C(=C)C`, the compound was called inactive.
The value for `C[C@H]1C[C@H]2[C@@H]3CCC4=CC(=O)C=C[C@]4(C)[C@@]3(F)[C@@H](O)C[C@]2(C)[C@@]1(O)C(=O)CO` was “inactive”; that for `CCCCC(CC)COC(=O)CS` (stereo not given) was “inactive”; that for `CC(C)(N)CO` was “inactive”.
Regarding `CC(=O)CC(=O)Nc1ccccc1C`, the outcome was inactive.
In the case of `OCC(CO)(CBr)CBr`, the result was inactive.
Take `CC(C)c1ccc(S(=O)(=O)O)cc1`: the outcome was inactive.
As to `CCCCCCCCCCCCCCO`, the compound was called inactive.
As for `CC1=CC(=O)NS(=O)(=O)O1`, the entry is “inactive”; as for `O=S(=O)(O)c1ccc2ccccc2c1`, “inactive”.
Consider `O=C(O)c1ccccc1C(c1ccc(O)cc1)c1ccc(O)cc1`, for which the result was inactive.
`Nc1cc([N+](=O)[O-])ccc1O`: the call was inactive.
Consider `CC(=O)Nc1cccc(O)c1`, for which the result was inactive.
On to `O=C(O)c1cc(C(=O)O)cc(S(=O)(=O)O)c1`, for which the call was inactive.
Consider `CCCCCOC(C)=O`, for which the outcome was inactive.
As for `COc1ccc2cc([C@H](C)C(=O)O)ccc2c1`, the entry is “inactive”; as for `CCCCC(CC)COC(=O)CCCCC(=O)OCC(CC)CCCC` (stereo not given), “inactive”.
As for `CCCCCCCC(=O)OC`, the entry is “inactive”.
The value for `COc1ccc(NC(C)=O)cc1N` was “inactive”.
Consider `Cc1cccc(O)c1`, for which the result was inactive.
As to `O=C(O)[C@H](O)[C@@H](O)[C@H](O)[C@H](O)CO`, the result was inactive.
For the compound `O=C(O)c1ccc2c(c1)C(=O)OC2=O`, the call was inactive.
On to `CCN(CC)CCCC(C)Nc1ccnc2cc(Cl)ccc12` (stereo not given), for which the call was inactive.
As to `Nc1ccccc1[N+](=O)[O-]`, the call was inactive.
For `O=c1[nH]c(=O)n([C@H]2CCCO2)cc1F`, the compound was called inactive.
`C=C(C)C(=O)Nc1ccc(Cl)c(Cl)c1`: the compound was called inactive.
Consider `CCOC(=O)NNc1nncc2ccccc12`, for which the result was inactive.
With `c1ccc(OCCOc2ccccc2)cc1`, the compound was classed as inactive.
The value for `CC(C)(C)[C@@H](O)[C@@H](Cc1ccc(Cl)cc1)n1cncn1` was “inactive”; that for `O=c1[nH]c(=O)n([C@H]2C[C@H](O)[C@@H](CO)O2)cc1Br` was “inactive”.
